From PubChem BioAssay AID598 (SRMLSC, 2007)
The whole screen tested about 85,000 compounds, of which about 5,100 (6%) were called active.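 Rule for the calls: active = viability at or below 40%; inactive = viability above 40%.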 The sample as a whole holds a higher share of actives than the screen did.

Experiment: proliferation blockers of H69AR lung cancer cells, primary screen, cell-based, human, 86K library (AID 598);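 note: multidrug resistant small cell line overexpressing MRP-1 efflux transporter; 100% = mean luminescence of untreated control wells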
Details: H69AR lung tumor viability, ATP luminescence, 72 h; at 10 µM; active compounds read low

With CCCc1nc2ccccc2c(C(=O)OCc2nnc(-c3cc(OC)c(OC)c(OC)c3)o2)c1CC as the compound, how does the viability read?
Its viability is 50.2% (inactive).

Which viability does the source give for Cc1cccc(NC(=O)/C(=C\c2ccco2)NC(=O)c2ccccc2)c1 here?
Its viability is 85.2% (inactive).

For COc1cccc(NC(=O)CN2CCN(c3nc(-c4cccc(OC)c4)cs3)CC2)c1, which viability is on record?
The viability was 93.2% (inactive).

Which viability does the source give for COC(=O)Cn1c2ccc(C)cc2c2nc(C)sc21 here?
Its viability is 98.6% (inactive).

Which viability does the source give for CCOC(=O)C(C)Sc1nc2ccccc2c(=O)n1CC1CCCCC1 (configuration not stated) here?
Its viability is 82.4% (inactive).

With O=C1NC(c2cc3c(cc2Cl)OCO3)Oc2ccccc21 (configuration not stated) as the compound, how does the viability read?
Its viability is 32.9% (active).

For COc1ccc(C(=O)n2nc(-c3ccc(C)cc3)nc2N)cc1OC, which viability is on record?
Its viability is 22% (active).

With CCn1cc(C(=O)NCC2CCCO2)c(=O)c2cc(S(=O)(=O)N3CCCCC3)ccc21 (configuration not stated) as the compound, how does the viability read?
The viability was 87.7% (inactive).

For COC(=O)C1=C(C)N=C2SC(C)C(=O)N2C1/C=C/c1ccccc1 (configuration not stated), which viability is on record?
The viability was 85.8% (inactive).

With CCC1(C)Cc2c(sc3nc4n(c(=O)c23)CCCS4)CO1 (configuration not stated) as the compound, how does the viability read?
The viability was 93.3% (inactive).

With Cc1cccc(CCNS(=O)(=O)c2ccc(S(=O)(=O)NC3CCCC3)cc2)c1 as the compound, how does the viability read?
Its viability is 78% (inactive).

Which viability does the source give for CCNC(=O)NC(=O)C(C)OC(=O)c1cc(S(=O)(=O)N2CCCCCC2)ccc1OC (configuration not stated) here?
Its viability is 84.3% (inactive).

Which viability does the source give for Cc1cccc(C)c1NC(=O)CSc1nnc(-c2ccccc2)n1Cc1ccc2c(c1)OCO2 here?
Its viability is 72.2% (inactive).

Which viability does the source give for C=CCOC(=O)C1=C(C)NC(SCC(=O)OCC)=C(C#N)C1c1ccc(C)cc1 (configuration not stated) here?
The viability was 61.6% (inactive).

With CC(=O)c1sc(NC(=O)c2ccc(C)cc2)nc1C as the compound, how does the viability read?
Its viability is 80% (inactive).

For N#CC1=C(SCc2ccc(C#N)cc2)N=C(N)C(c2nc(-c3ccccc3)cs2)C12CCCCC2 (configuration not stated), which viability is on record?
The viability was 56.8% (inactive).

For CCOC(=O)c1ccc2c(c1)nc(SCC(=O)NC(C)C)n2CC, which viability is on record?
The viability was 84% (inactive).

With CCOC(=O)C1C(=O)NCC1c1ccccc1 (configuration not stated) as the compound, how does the viability read?
Its viability is 99.9% (inactive).

With CCOC(=O)c1cc2c(ccn2C)n1CC(=O)N1CCC(C)CC1 as the compound, how does the viability read?
Its viability is 88.5% (inactive).

Which viability does the source give for c1ccc(-c2nc(NCc3ccco3)c3ccccc3n2)cc1 here?
Its viability is 87.9% (inactive).

With CC1(C)C2CCC13CS(=O)(=O)NC3C2 (configuration not stated) as the compound, how does the viability read?
Its viability is 91.1% (inactive).

Which viability does the source give for Cc1ccc(S(=O)(=O)NCCN2CCOCC2)cc1C here?
Its viability is 100% (inactive).

Which viability does the source give for Cc1cccc(N2CCN(C(=O)c3cnn4c(C(F)F)cc(-c5ccccc5)nc34)CC2)c1C here?
The viability was 28.9% (active).

Which viability does the source give for CCOC(=O)N1CCN(C(=O)c2ccc(S(=O)(=O)c3ccc(C)cc3)c(NC(C)=O)c2)CC1 here?
The viability was 85.8% (inactive).

With CCN(c1ccccc1)S(=O)(=O)c1ccc(NC(=O)C(C)(C)C)cc1 as the compound, how does the viability read?
The viability was 34.8% (active).

With O=C(c1cccc2ccccc12)N1CCN(c2ccccc2F)CC1 as the compound, how does the viability read?
Its viability is 56% (inactive).

With CCc1c(-c2ccccc2)nc(N)c(C#N)c1-c1cccs1 as the compound, how does the viability read?
The viability was 36% (active).
